Measured values reported in PubChem BioAssay (NCATS).
Records with an inconclusive call do not appear. The list shows a part of the results. Active and inactive are the calls of the source. Unless noted, the call rests on the fitted dose curve; in most records, active means well fitted curve in the direction sought with a large enough effect; inconclusive means small, poorly fitted or top-dose-only effect, or another doubt; inactive means no such curve, though single readings can be large; an effect the other way counts as inactive or inconclusive.

Columns and labels:
[1] = target: Lethal(3)malignant brain tumor-like protein 1 (Homo sapiens) (UniProt Q9Y468); experiment: qHTS Assay for the Inhibitors of L3MBTL1: Hit Validation (AID 540279); conditions: L3MBTL1 methyl-lysine binding inhibition, biochemical qHTS; further: potency means the concentration at half of the fitted maximal effect; nearly all actives have a fitted effect of over 70% in size
Outline: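 AlphaScreen competition format: 50 nM L3MBTL1 preincubated 30 min at room temperature with 75 nM biotinylated H3(1-15)K9me1 peptide, then compounds added for 30 min, then streptavidin donor and nickel chelate acceptor beads (10 ug/mL final) for 30 min dark.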

[2] = target: DNA polymerase iota (Homo sapiens) (UniProt Q9UNA4); experiment: qHTS for Inhibitors of Polymerase Iota: Confirmatory Assay for Cherry-picked Compounds (AID 720496); conditions: Pol iota primer extension, TAMRA/BHQ fluorescence; further: potency means the concentration at half of the fitted maximal effect
Outline: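 Step 1: 10 nM Pol iota with compound, 15 min, room temperature. Step 2: 50 nM final quenched DNA substrate added. Step 3: fluorescence (ex 525, em 598 nm) read at 0 and after 10 min.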

[3] = target: DNA polymerase eta (Homo sapiens) (UniProt Q9Y253); experiment: qHTS for Inhibitors of Polymerase Eta: Confirmatory Assay for Cherry-picked Compounds (AID 720502); conditions: Pol eta primer extension, TAMRA/BHQ fluorescence, 10 min; further: potency means the concentration at half of the fitted maximal effect
Outline: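 Pol eta 10 nM; substrate 50 nM final (unlabeled primer, TAMRA reporter, BHQ-2 template); preincub. 15 min RT; reads t=0 and t=10 min at ex525/em598.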

[4] = target: Ferritin light chain (Equus caballus) (UniProt P02791); experiment: qHTS Validation Assay for Identification of Novel General Anesthetics (AID 2323); conditions: horse apoferritin, anesthetic-site fluorescent probe displacement; series mostly up to 76.9 µM
Outline: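 10 uM horse-spleen apoferritin + 1-AMA (50% saturated, PBS); cpd pin-transferred, 10 min RT. Ex 380/Em 535 nm endpoint. Activity normalized between free 1-AMA and 1-AMA/apoferritin; 4-parameter Hill fit of concentration-response.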

[5] = Validation screen for inhibitors of Lassa infection (AID 463096; calls by dose curve); conditions: Lassa virus infection, cell-based; series mostly up to 46.1 µM

Chain of DNA polymerase iota (Homo sapiens) (Q9UNA4 whole entry, looked up): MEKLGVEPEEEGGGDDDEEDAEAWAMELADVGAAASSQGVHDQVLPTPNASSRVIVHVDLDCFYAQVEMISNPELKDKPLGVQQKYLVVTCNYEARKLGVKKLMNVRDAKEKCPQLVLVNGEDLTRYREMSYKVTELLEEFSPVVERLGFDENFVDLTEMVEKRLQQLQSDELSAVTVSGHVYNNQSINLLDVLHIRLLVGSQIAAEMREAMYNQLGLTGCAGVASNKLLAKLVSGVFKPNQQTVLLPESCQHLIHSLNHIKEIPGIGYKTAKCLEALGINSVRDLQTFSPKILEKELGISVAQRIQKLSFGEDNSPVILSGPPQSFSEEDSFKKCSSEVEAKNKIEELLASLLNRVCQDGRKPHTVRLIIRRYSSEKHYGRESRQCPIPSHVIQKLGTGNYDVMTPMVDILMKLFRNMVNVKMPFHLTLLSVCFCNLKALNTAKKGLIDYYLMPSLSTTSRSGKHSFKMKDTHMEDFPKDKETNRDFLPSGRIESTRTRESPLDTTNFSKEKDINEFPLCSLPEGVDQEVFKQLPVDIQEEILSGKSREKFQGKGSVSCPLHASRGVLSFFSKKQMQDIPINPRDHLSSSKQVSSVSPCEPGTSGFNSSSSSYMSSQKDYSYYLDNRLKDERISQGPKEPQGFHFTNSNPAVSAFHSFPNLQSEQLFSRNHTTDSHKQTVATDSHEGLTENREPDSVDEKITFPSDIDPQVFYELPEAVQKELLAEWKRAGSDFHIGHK
Chain of Lethal(3)malignant brain tumor-like protein 1 (Homo sapiens) (Q9Y468 whole entry, looked up): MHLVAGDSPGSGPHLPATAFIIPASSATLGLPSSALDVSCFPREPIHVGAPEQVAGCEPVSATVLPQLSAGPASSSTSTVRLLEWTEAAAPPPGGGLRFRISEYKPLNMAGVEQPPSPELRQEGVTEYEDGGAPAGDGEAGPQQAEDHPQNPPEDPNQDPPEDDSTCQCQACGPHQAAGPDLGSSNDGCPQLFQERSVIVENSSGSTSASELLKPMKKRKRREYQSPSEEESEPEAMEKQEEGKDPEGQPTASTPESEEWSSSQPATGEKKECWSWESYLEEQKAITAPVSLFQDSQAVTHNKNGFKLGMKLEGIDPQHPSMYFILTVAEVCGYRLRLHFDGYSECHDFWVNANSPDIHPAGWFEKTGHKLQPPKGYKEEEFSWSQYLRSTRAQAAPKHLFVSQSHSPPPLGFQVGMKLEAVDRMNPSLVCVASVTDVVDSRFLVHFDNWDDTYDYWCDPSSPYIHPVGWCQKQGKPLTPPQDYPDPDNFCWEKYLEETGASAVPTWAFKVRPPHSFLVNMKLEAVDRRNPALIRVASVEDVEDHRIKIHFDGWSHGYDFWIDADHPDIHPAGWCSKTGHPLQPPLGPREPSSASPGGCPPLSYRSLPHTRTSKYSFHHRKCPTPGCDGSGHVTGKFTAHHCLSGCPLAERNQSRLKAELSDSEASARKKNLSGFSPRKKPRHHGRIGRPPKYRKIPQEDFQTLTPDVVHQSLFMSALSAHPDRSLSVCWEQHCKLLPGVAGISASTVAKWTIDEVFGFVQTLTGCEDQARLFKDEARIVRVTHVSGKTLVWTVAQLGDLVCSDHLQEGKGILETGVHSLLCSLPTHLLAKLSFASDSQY
Chain of Ferritin light chain (Equus caballus) (P02791 2-175 limits assumed): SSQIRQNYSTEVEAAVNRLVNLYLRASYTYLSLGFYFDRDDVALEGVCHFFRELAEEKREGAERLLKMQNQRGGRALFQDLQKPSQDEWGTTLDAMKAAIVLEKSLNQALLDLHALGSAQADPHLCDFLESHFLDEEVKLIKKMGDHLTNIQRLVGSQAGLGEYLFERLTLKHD
Chain of DNA polymerase eta (Homo sapiens) (Q9Y253 whole entry, looked up): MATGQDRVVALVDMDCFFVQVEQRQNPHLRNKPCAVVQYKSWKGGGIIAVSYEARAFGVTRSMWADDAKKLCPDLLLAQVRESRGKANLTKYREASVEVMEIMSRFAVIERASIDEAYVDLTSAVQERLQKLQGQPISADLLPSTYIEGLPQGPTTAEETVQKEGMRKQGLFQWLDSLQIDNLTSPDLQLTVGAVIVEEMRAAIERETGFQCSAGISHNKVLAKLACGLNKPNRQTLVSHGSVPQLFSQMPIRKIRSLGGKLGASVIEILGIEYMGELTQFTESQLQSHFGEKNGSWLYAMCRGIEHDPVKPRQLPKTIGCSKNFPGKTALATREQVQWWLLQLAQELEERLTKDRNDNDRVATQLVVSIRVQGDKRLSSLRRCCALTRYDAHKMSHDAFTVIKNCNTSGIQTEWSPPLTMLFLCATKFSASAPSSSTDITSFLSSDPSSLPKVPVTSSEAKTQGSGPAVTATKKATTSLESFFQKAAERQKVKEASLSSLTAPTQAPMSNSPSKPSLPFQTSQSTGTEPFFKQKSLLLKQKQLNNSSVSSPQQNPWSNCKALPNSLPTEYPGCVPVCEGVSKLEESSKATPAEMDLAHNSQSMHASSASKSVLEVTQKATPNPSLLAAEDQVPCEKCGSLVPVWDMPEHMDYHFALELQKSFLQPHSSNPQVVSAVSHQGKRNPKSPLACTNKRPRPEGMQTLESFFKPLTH

| Compound | Potency [1] | Potency [2] | Potency [3] | outcome [4] | outcome [5] |
| --- | --- | --- | --- | --- | --- |
| Cc1c(C(=O)O)cccc1-n1c(C)cc(/C=C2\C(=O)NC(=O)N(c3ccc4c(c3)OCO4)C2=O)c1C | 1.68 µM (active) | 15 µM (active) | 8.49 µM (active) | – | – |
| CN1C2CCC1CC(NC(=O)c1nn(C)c3ccccc13)C2 (stereo not given) | – | – | – | inactive | inactive |
